Results filed as inconclusive are left out. Activity calls are given as the source filed them. Unless noted, calls follow the shape of the dose curve; as a rule, active = well fitted curve in the direction sought with a large enough effect; inconclusive = small, poorly fitted or top-dose-only effect, or another doubt; inactive = no such curve, though single readings can be large; an effect the other way counts as inactive or inconclusive.
Key:
[1] = qHTS Assay for Identification of Small Molecule Agonists for NFkB Signaling Pathway. (AID 624478); settings: NFkB pathway reporter cell assay, agonist mode, cells co-stimulated with 10 pM TNF alpha; series mostly up to 46.1 µM;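 also: compounds tested together with TNF alpha at its EC50 of 10 pM; 0% is about no effect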
In short: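 Cells carrying an NFkB response element-driven beta-lactamase gene are co-treated with compound and 10 pM TNF alpha for 5 h, and reporter activity is then read as 460 and 530 nm fluorescence.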

[2] = Cell Proliferation Assay against the TMD8 Cell Line (AID 651645); settings: TMD8 DLBCL cell line proliferation/viability; at 46.1 µM (top of the series) unless noted;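 also: cells exposed to compound for 48 h before reading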
In short: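 TMD8 ABC DLBCL cells, 500 per well in phenol red-free RPMI with 5% FBS, were treated with compound by pin transfer and incubated 48 hours at 37C, 5% CO2. Viability was read by CellTiter-Glo luminescence, normalised to DMSO (100%) and 9.2 uM bortezomib (0%).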

[3] = Cell Proliferation Assay against the HBL1 Cell Line (AID 651646); settings: HBL1 DLBCL cells; at 46.1 µM (top of the series) unless noted;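 also: cells exposed to compound for 48 h before reading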
In short: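 Luminescent ATP read-out (CellTiter-Glo) after 48 h compound exposure of HBL1 cells at 37 °C; percent activity was scaled between DMSO as 100% and 9.2 uM bortezomib (final) as 0%.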

[4] = qHTS Assay for Identification of Small Molecule Antagonists for NFkB Signaling Pathway. (AID 624479; calls by dose curve; also: potency is read from the fitted curve at half-maximal effect); settings: NFkB pathway reporter cell assay, antagonist mode; series mostly up to 38.3 µM
[5] = target: Tyrosine-protein kinase Yes (Homo sapiens) (UniProt P07947); assay: qHTS for small molecule inhibitors of Yes1 kinase: Primary Screen (AID 686947); settings: Yes1 kinase biochemical qHTS inhibition; series mostly up to 76.9 µM; also: nearly all actives have a fitted effect of over 60% in size; also: potency is read from the fitted curve at half-maximal effect
In short: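 ADP-Glo luminescence readout; final 4 nM Yes1, 0.1 mM ATP, 0.3 mg/mL poly(E4Y), Tris pH 7.5, MgCl2, DTT, Brij-35. 20 min compound preincubation, 60 min reaction at RT. Normalized to DMSO wells with and without enzyme.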

[6] = Cell Proliferation Assay against the TMD8 Cell Line (Caspase readout at 8 hrs) (AID 651713); settings: TMD8 lymphoma cells, caspase activation luminescence; series mostly up to 46.1 µM
In short: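 Percent activity derived from Caspase-Glo signal, DMSO set to 0% and bortezomib (9.2 uM final) to 100%. TMD8 cells were exposed to compound for 8 h in RPMI with 5% FBS.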

[7] = qHTS assay for small molecule agonists of the antioxidant response element (ARE) signaling pathway (AID 651741; active = well fitted activation curve with a large enough effect in the signal ratio; the % refers to the signal ratio; also: potency is read from the fitted curve at half-maximal effect); settings: HepG2 ARE-bla reporter, beta-lactamase FRET ratio, 16 h; series mostly up to 96 µM
In short: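 Seeding 2,000 ARE-bla HepG2 cells per well preceded a 5 h incubation at 37 C/5% CO2 and a 16 h compound exposure at 37 C. Beta-lactamase reporter activity was then quantified by fluorescence after 2 h with LiveBLAzer B/G FRET substrate.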

[8] = qHTS assay for small molecule activators of the nuclear factor-kappa B (NF-kB) signaling pathway (AID 651749; active = well fitted activation curve with a large enough effect in the signal ratio; the % refers to the signal ratio; also: % of control where 0% means no effect); settings: NF-kB-bla ME-180 cells, beta-lactamase FRET ratio, 16 h; stronger effect = higher value
In short: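 Stably transfected ME-180 line; NF-kB response element upstream of beta-lactamase. Treatment: compound or DMSO, 16 hr. Detection: fluorescent FRET substrate.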

[9] = qHTS assay for environmental chemicals that activate the Aryl hydrocarbon Receptor (AhR) signaling pathway (AID 651777); settings: 1A2-DRE human hepatoma cells, luciferase, 24 h; stronger effect = higher value; also: % of control where 0% means no effect; nearly all actives have a fitted effect of over 15% in size
In short: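 Reporter gene assay: hepatoma cells with DRE/CYP1A2-luciferase, 24 hr compound incubation at 37 C, 5% CO2, luminescence after One-Glo (30 min, RT).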

[10] = target: Peroxisome proliferator-activated receptor alpha (Homo sapiens) (UniProt Q07869); assay: qHTS assay for small molecule agonists of the peroxisome proliferator-activated receptor alpha (PPARalpha) signaling pathway (AID 651778); settings: PathHunter PPARalpha complementation, chemiluminescence, 6 h; stronger effect = higher value; also: % of control where 0% means no effect
In short: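 Chemiluminescence from complemented enzyme reported PPARalpha activation in cells after 6 hr of compound treatment at 37 C. The detection reagent was incubated for 60 min at room temperature, and compounds were scored as agonists.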

[11] = Cytotoxicity counterscreen for NFkB agonists and antagonists (AID 624476); settings: NFkB reporter cell line viability counterscreen; series mostly up to 46.1 µM; also: % is scaled to controls: 0 for no effect and ±100 for the full control effect
[12] = Cell Proliferation Assay against the TMD8 Cell Line (Caspase readout at 16 hrs) (AID 651712); settings: TMD8 lymphoma cells, caspase activation luminescence; series mostly up to 46.1 µM
In short: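 Apoptotic response of TMD8 cells was judged from caspase 3/7 activation following a 16 hour compound incubation at 37 °C. Luminescent signal was converted to percent activity, with DMSO set as 0% and 9.2 uM final bortezomib as 100%.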

Sequence of Tyrosine-protein kinase Yes (Homo sapiens) (P07947 whole entry, looked up): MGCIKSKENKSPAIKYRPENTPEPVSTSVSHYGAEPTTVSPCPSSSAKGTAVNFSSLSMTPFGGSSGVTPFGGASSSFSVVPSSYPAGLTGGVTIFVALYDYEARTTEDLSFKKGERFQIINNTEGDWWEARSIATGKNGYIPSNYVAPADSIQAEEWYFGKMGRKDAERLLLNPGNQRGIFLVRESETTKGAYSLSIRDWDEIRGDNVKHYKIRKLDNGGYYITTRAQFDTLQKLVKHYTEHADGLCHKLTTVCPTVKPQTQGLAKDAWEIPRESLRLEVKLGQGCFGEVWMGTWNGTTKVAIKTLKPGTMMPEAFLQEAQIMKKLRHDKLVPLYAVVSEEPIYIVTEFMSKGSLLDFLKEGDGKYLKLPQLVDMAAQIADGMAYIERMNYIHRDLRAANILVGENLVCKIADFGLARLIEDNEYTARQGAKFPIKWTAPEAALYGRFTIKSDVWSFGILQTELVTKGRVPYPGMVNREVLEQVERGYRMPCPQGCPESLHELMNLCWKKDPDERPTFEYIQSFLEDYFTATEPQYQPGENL
Sequence of Peroxisome proliferator-activated receptor alpha (Homo sapiens) (Q07869 whole entry, looked up): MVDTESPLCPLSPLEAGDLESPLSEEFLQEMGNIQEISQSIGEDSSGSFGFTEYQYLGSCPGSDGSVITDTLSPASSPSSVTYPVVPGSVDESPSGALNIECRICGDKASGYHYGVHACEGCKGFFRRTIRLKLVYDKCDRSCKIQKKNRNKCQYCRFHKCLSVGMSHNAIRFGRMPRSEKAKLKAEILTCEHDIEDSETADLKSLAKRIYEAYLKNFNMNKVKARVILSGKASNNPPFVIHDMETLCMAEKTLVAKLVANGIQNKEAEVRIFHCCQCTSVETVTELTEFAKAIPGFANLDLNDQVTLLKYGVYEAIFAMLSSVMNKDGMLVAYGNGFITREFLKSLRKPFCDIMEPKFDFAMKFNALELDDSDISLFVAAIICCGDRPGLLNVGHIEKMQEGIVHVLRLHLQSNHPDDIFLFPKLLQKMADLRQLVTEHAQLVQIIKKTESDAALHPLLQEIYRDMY

## CCn1c(-c2nonc2N)nc2c(C#CC(C)(C)O)ncc(OC[C@H]3CCCNC3)c21
[1]
  outcome: inactive
[2]
  viability (% of control): 22.8%
[3]
  viability, percent of control: 70.2%

## CCOc1ccn(-c2ccc(F)cc2)c(=O)c1C(=O)Nc1ccc(Oc2ccnc(N)c2Cl)c(F)c1
[1]
  outcome: inactive
[4]
  Potency: 16.8 µM (active)
[2]
  viability (% of control): 53.5%
[3]
  viability, percent of control: 68.6%
[5]
  Potency: 1.94 µM (active)

## Cc1c(C)c2c(c(C)c1O)CCC(C)(COc1ccc(CC3SC(=O)NC3=O)cc1)O2 (configuration not stated)
[1]
  outcome: inactive
[2]
  viability (% of control): 71.7%
[3]
  viability, percent of control: 81.5%
[6]
  Potency: inactive
[7]
  Potency: 21.7 µM (active)
[8]
  activation: -3.91% (inactive)
[9]
  activation: 5.68% (inactive)
[10]
  max response: 1.07% (inactive)
[5]
  Potency: inactive

## CN(C)c1ccc(Nc2nc(N)n(C(=O)c3c(F)cccc3F)n2)cc1
[1]
  outcome: inactive
[4]
  Potency: 14.9 µM (active)
[2]
  viability (% of control): 28.9%
[3]
  viability, percent of control: 46.5%
[5]
  Potency: 0.772 µM (active)

## O=C(Nc1cccnc1)N1CCC(Cc2cccc(Oc3ccc(C(F)(F)F)cn3)c2)CC1
[1]
  outcome: inactive
[2]
  viability (% of control): 36.7%
[3]
  viability, percent of control: 46.1%
[5]
  Potency: inactive

## S=C(NCc1ccc2c(c1)OCO2)N1CCN(c2ncnc3c2oc2ccccc23)CC1
[11]
  Potency: inactive
[1]
  outcome: inactive
[2]
  viability (% of control): 26.5%
[3]
  viability, percent of control: 40.5%
[5]
  Potency: inactive

## OCCC#Cc1nc(-c2ccc(F)cc2)c(-c2ccncc2)n1CCCc1ccccc1
[1]
  outcome: inactive
[4]
  Potency: 14.9 µM (active)
[2]
  viability (% of control): 67.4%
[3]
  viability, percent of control: 55.3%

## Cc1cc(C=c2sc3nc4ccccc4n3c2=O)c(C)n1-c1ccccc1
[1]
  outcome: inactive
[4]
  Potency: inactive
[2]
  viability (% of control): 43.9%
[3]
  viability, percent of control: 43.7%
[12]
  Potency: inactive
[6]
  Potency: inactive
[5]
  Potency: inactive

## COc1cc(F)c(F)c(Nc2ccc(I)cc2F)c1NS(=O)(=O)C1(C[C@H](O)CO)CC1
[1]
  outcome: inactive
[4]
  Potency: 5.95 µM (active)
[2]
  viability (% of control): 69.3%
[3]
  viability, percent of control: 62.4%

## O=C(O)c1ccc(-c2c[nH]c3ccc(-c4ccccc4)cc23)cc1C1CCCC1
[1]
  outcome: inactive
[4]
  Potency: 14.9 µM (active)
[2]
  viability (% of control): 83.2%
[3]
  viability, percent of control: 93.3%
[6]
  Potency: inactive
[5]
  Potency: 1.54 µM (active)

## C#Cc1cccc(Nc2ncnc3cc(OCCOC)c(OCCOC)cc23)c1
[1]
  outcome: inactive
[2]
  viability (% of control): 58%
[3]
  viability, percent of control: 74.6%
[12]
  Potency: inactive
[6]
  Potency: inactive

## C/C(=C\C(=O)Nc1ccccc1C(=O)O)c1ccc2ccccc2c1
[1]
  outcome: inactive
[2]
  viability (% of control): 53.7%
[3]
  viability, percent of control: 70.3%
[6]
  Potency: inactive
[5]
  Potency: inactive

## CC[C@H](Nc1ncnc2nc[nH]c12)c1nc2cccc(F)c2c(=O)n1-c1ccccc1
[1]
  outcome: inactive
[4]
  Potency: inactive
[2]
  viability (% of control): 19.3%
[3]
  viability, percent of control: 68.9%
[5]
  Potency: inactive
